{
  "source": "PubChem BioAssay (NCATS)",
  "note": "Inconclusive results are not listed. Values without a mark were called inactive. Calls of active or inactive are those of the source. The call rests on the fitted dose curve; in most records, active means well fitted activation curve with a large enough effect; inconclusive means small, poorly fitted or top-dose-only effect; inactive means no such curve, though single readings can be large or run the other way. Potency means the concentration at half of the fitted maximal effect.",
  "data": [
    {"molecular_target": "Cellular tumor antigen p53 (Homo sapiens) (UniProt P04637)", "sequence (P04637 whole entry, looked up)": "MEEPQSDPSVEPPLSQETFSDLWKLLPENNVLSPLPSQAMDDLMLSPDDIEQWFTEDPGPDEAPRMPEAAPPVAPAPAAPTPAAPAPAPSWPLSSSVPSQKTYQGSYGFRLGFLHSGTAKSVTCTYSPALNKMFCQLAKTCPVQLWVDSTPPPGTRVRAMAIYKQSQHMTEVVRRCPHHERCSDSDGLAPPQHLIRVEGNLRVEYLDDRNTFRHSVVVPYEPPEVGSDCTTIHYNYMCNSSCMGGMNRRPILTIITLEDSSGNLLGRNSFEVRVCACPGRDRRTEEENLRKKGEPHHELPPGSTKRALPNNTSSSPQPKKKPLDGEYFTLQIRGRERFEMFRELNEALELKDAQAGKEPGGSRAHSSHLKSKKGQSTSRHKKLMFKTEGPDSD", "test": "Primary qHTS for small molecule compounds that upregulate eGFP-tagged delta133p53alpha (in N-terminal) cells. (AID 2060322); further: nearly all actives have a fitted effect of over 75% in size;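 on activation: series mostly up to about 56 µM; 0% = DMSO vehicle and 100% = reference activator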", "conditions": "NCI-H358 eGFP-delta133p53alpha fluorescence, 24 h; activation: active compounds read high", "outline": "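NCI-H358 cells pre-induced 24 h with 10 ng/ml doxycycline for eGFP-delta133p53alpha, plated dox-free and exposed 24 h at 37C to titrated compounds. Fixed, Hoechst-stained; gated GFP peak intensity by laser scanning cytometry, normalized to DMSO (0%) and 57.5 uM 5-azacytidine (100%).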", "units": {"activation": "%"}, "values": [
      {"smiles": "CC1=CCC(C(C)(C)O[C@@H]2O[C@H](CO[C@@H]3O[C@@H](C)[C@H](O)[C@@H](O)[C@H]3O)[C@@H](O)[C@H](O)[C@H]2O)CC1", "note": "(some centres undefined)", "activation": -6.11},
      {"smiles": "C/C=C(\\C)C(=O)O[C@H]1[C@@H](O[C@]2(COC(=O)CC(C)C)O[C@H](COC(=O)C(C)C)[C@@H](OC(C)=O)[C@@H]2O)O[C@H](COC(C)=O)[C@@H](O)[C@@H]1O", "activation": 10.7},
      {"smiles": "CC1CCC23COC(=O)C2=CC(O)CC3C1(C)CCc1ccoc1", "note": "(centres undefined)", "activation": -14.3},
      {"smiles": "CC1=C2C=C(CO)C(CO)CCC2(C)CCC1=O", "note": "(centres undefined)", "activation": 3.82},
      {"smiles": "C[C@H](NC(=O)CCc1nc2ccccc2c(=O)[nH]1)c1ccccc1", "activation": 1},
      {"smiles": "NCCCNc1ccc(Nc2nccc(Nc3cc(C4CC4)[nH]n3)n2)cc1", "Potency": "1.51 µM (active)"},
      {"smiles": "COC1=CC(=O)C=C(C)C12Oc1c(Cl)c(OC)cc(OC)c1C2=O", "note": "(centres undefined)", "activation": 1.53},
      {"smiles": "Cc1ccn(-c2cc(Cl)ccc2[C@@H](Oc2cc(-c3ccc(C[C@H](N)C(=O)O)cc3)nc(N)n2)C(F)(F)F)n1", "activation": -7},
      {"smiles": "C=C(CCO)C(=O)OCC1OCC(OC(=O)C(=C)CCO[C@@H]2O[C@H](COC(=O)C(=C)CCO[C@@H]3O[C@H](CO)[C@@H](O)[C@H](O)[C@H]3O)[C@@H](O)[C@H](O)[C@H]2O)C(O)C1O", "note": "(some centres undefined)", "activation": 11.5},
      {"smiles": "CC[C@H](C)[C@H](NC(=O)[C@H](Cc1ccc(O)cc1)NC(=O)[C@@H](N)C(C)C)C(=O)N[C@@H](Cc1cnc[nH]1)C(=O)N1CCC[C@H]1C(=O)N[C@@H](Cc1ccccc1)C(=O)O", "activation": 0.333},
      {"smiles": "CC1C(=O)OCC2=CC[N+]3([O-])CCC(OC(=O)C(C)(O)C1(C)O)C23", "note": "(centres undefined)", "activation": 24.1},
      {"smiles": "C[C@@H]1O[C@@H](O[C@H]2[C@H](OC(=O)[C@]34CCC(C)(C)C[C@H]3C3=CCC5[C@@]6(C)C[C@H](O)[C@H](O[C@@H]7O[C@H](CO)[C@@H](O[C@H]8OC[C@](O)(CO)[C@H]8O)[C@H](O)[C@H]7O)[C@@](C)(CO)C6[C@H](O)C[C@@]5(C)[C@]3(C)C[C@H]4O)OC[C@H](O)[C@@H]2O)[C@H](O)[C@H](O)[C@H]1O[C@@H]1OC[C@@H](O)[C@H](O[C@@H]2OC[C@](O)(CO)[C@H]2O)[C@H]1O", "note": "(some centres undefined)", "activation": -17.6},
      {"smiles": "O=C(Nc1ccn(Cc2c(F)cccc2C(F)(F)F)n1)c1c(F)cccc1F", "activation": 1.67},
      {"smiles": "CC1CCC2(NC1)OC1CC3C4CC=C5CC(O[C@@H]6O[C@H](CO)[C@@H](O[C@@H]7O[C@@H](C)[C@H](O)[C@@H](O)[C@H]7O)[C@H](O)[C@H]6O[C@@H]6O[C@@H](C)[C@H](O)[C@@H](O)[C@H]6O)CCC5(C)C4CCC3(C)C1C2C", "note": "(some centres undefined)", "activation": 16.8},
      {"smiles": "CCC(C)C(=O)OC1CC(O)C23C4OCC5(C(O)CC2C1(C)C(O)O4)C3C(=O)CC1(C)C(c2ccoc2)CC2OC215", "note": "(centres undefined)", "activation": 22.1},
      {"smiles": "C=C[C@H]1[C@H](O[C@@H]2O[C@H](CO)[C@@H](O)[C@H](O)[C@H]2O)OC=C(C(=O)OC)[C@H]1C[C@@H]1N[C@H](C(=O)O)Cc2c1[nH]c1ccccc21", "activation": -4.58},
      {"smiles": "CC(=O)O[C@H]1C[C@@](O)(C(C)C)C2[C@@H](OC(=O)c3ccc(O)cc3)C[C@@]3(C)O[C@H]3C[C@]21C", "note": "(some centres undefined)", "activation": -6.11},
      {"smiles": "C=C(C)[C@H]1CC[C@]2(C(=O)O)CC[C@]3(C)C(CCC4[C@@]5(C)CCC(=O)C(C)(C)C5CC[C@]43C)C12", "note": "(some centres undefined)", "activation": -11.6},
      {"smiles": "C[C@@H]1C(=O)O[C@H]2[C@H]1CC[C@@]1(C)C(=O)C=C[C@@](C)(O)[C@H]21", "activation": 15.2},
      {"smiles": "CC(=O)O[C@H]1C[C@H](OC(C)=O)[C@]2(C)[C@H](CC[C@@]34O[C@@H]3C3=C(C)C(=O)O[C@@H]3C[C@H]42)C1(C)C", "activation": 4.46},
      {"smiles": "C=C1CCC2C(C)(C)CCCC2(C)C1CC/C(C)=C\\CO", "note": "(centres undefined)", "activation": -12.5},
      {"smiles": "CC(O)/C=C/C1(O)C(C)C(O)C(O[C@@H]2O[C@H](CO)[C@@H](O)[C@H](O)[C@H]2O)CC1(C)C", "note": "(some centres undefined)", "activation": -14.3},
      {"smiles": "CC(=O)O[C@H]1[C@H](OC(=O)C(C)C)[C@]2(C)OC3(CC[C@]2(C)[C@H]2CCC[C@]4(CO4)[C@]12C)COC(=O)C3", "note": "(some centres undefined)", "activation": 1.53},
      {"smiles": "COc1c2c(nc3occc13)C(CC=C(C)C)(OC)C(O)CC2", "note": "(centres undefined)", "activation": 5.34}
    ]}
  ]
}
